# Rows were chosen to be rich in hits. Some 1.6% of all compounds tested hit in one or more screens of this group.
# Arbovirus anti: antivirals against arbovirus infection, primary screen, cell-based, full library, 10K replicate subset; 0.37% of 200,000 active; AID 1251, 2008; inhibition, % at 10 µM; arbovirus infection cell-based antiviral screen; in the data active = inhibition above about 30%
# DTT redox prof: compounds producing H2O2 with reducing agent – biochemical, NIH compound library profiling, artefact control for MLSCN library redox annotation, primary screen; 0.03% of 200,000 active; DTT-dependent redox cycling H2O2, phenol red/HRP absorbance; 100% = 100 µM peroxide control, 0% = buffer; activation, % at 10 µM;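 active = activation of at least 50% relative to the plate's high and low controls in the primary single-dose screen; inactive = activation below 50%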;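 note: compound incubated with DTT at 0.8 mM final as the reducing agent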
# S1P4 agonist: S1P4 receptor agonists, primary screen, cell-based. activation, % at 4.98 µM. Sphingosine 1-phosphate receptor 4 (Homo sapiens), O95977. 0.35% of 220,000 active. S1P4-expressing cell line, agonist reporter assay; in the data active = activation above about 11%;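 note: 0% = DMSO vehicle and 100% = reference agonist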
# p97 ATPase inh: inhibitors of human p97 ATPase, primary screen, biochemical | Transitional endoplasmic reticulum ATPase (Homo sapiens), P55072 | recombinant p97 ATPase, Kinase-Glo ATP luminescence, 3 h | inhibition, % at 8 µM | 0.42% of 220,000 active; in the data active = inhibition above about 15%;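 note: 0% = DMSO vehicle and 100% = wells lacking enzyme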
# S1P4 antag: S1P4 receptor antagonists, primary screen, cell-based; Sphingosine 1-phosphate receptor 4 (Homo sapiens), O95977; S1P4-expressing cells, antagonist mode, reporter read-out; inhibition, % at 4.98 µM; 0.26% of 220,000 active; AID 1510, 2009; in the data active = inhibition above about 29%;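 note: 0% = wells stimulated with agonist and 100% = vehicle wells without agonist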
# S1P3 antag-1: S1P3 receptor antagonists, primary screen, cell-based | AID 485, 2006 | inhibition, % at 4.98 µM | 0.27% of 170,000 active | CHO S1P3 NFAT-BLA reporter, FRET fluorescence, antagonist mode;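 active = inhibition above the plate cutoff, the mean inhibition of test wells on that plate plus 3 SD, cut at about 28% in these data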;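 note: cells challenged with S1P at its EC80 of 0.8 µM; blue over green emission ratio from cleaved BLA substrate after 4 h stimulation; 0% = S1P-stimulated wells and 100% = unstimulated DMSO-only wells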
# S1P3 antag-2: S1P3 receptor antagonists, retest, confirmation, cell-based; shares compounds with S1P3 antag-1; CHO S1P3 NFAT-BLA reporter, FRET, antagonist mode; inhibition, % at 4.98 µM; 30% of 240 active;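 active = inhibition above the hit threshold that was computed for the earlier primary screen, cut at about 30% in these data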;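 note: 0% = S1P-stimulated wells and 100% = unstimulated DMSO-only wells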
# * = called active by the depositor; · = not tested or not shown.
SMILES,Arbovirus anti,DTT redox prof,S1P4 agonist,p97 ATPase inh,S1P4 antag,S1P3 antag-1,others
Cc1nn(CCC#N)c2c1P(=S)(N1CCCC1)OC(c1ccc(F)cc1)=N2 (stereo not given),-8,2,0,-3,5,74*,
CN1CCN(c2ccc(/C=C3\C(=O)NC(=S)N(c4cccc(Br)c4)C3=O)o2)CC1,37*,0,0,9,-13,-7,
O=C(O)CCC(=O)NCCC1=c2ccccc2=N/C1=C\c1c(O)n(Cc2ccc(F)cc2)c(=S)[nH]c1=O,·,·,0,4,-6,-9,
CC(C)OP(=O)(Oc1ccc(C(O)C(Cl)(Cl)Cl)cc1)OC(C)C (stereo not given),·,·,0,-4,-2,-8,
COc1ccc(CCN(C)Cc2ccc(F)cc2F)cc1OC,71*,0,0,0,3,·,
CC(C)[C@]12O[C@H]1[C@@H]1O[C@]13[C@]1(O[C@H]1C[C@H]1C4=C(CC[C@@]13C)C(=O)OC4)[C@@H]2O,-1,·,-1,6,107*,105*,
COc1ccc(CCNCc2ccc(C)s2)cc1OC,-2,0,0,-2,3,-14,
COc1ccccc1N1CCN(Cc2cc(C)c(C)cc2O)CC1,32*,-2,0,-1,-20,·,
CN1C(=O)CN=C(c2ccccc2)c2cc(Cl)ccc21,-4,·,0,6,-3,-10,
Cc1nn(Cc2ccccc2)c(Cl)c1C(=O)NC1CCCc2ccccc21 (stereo not given),30*,0,2,-4,24,-2,
COc1ccc(N=Cc2c(O)n(-c3ccc(C)cc3)c(=O)[nH]c2=O)cc1,-14,-1,2,5,-10,30*,S1P3 antag-2=-11
CC(=NCC1CCCO1)c1c(O)n(-c2ccccc2C)c(=O)[nH]c1=O (stereo not given),·,·,0,1,14,-3,
COc1ccc(CC2C(=O)NC(=O)N(c3ccccc3)C2=O)c(OC)c1 (stereo not given),2,0,-1,0,-3,74*,
CC(=O)N1CCC(N2CCCC(C(=O)c3cccc(Cl)c3)C2)CC1 (stereo not given),-6,-10,0,7,-4,2,
COc1cc(C)c(CN2CCN(c3ccccc3)CC2)cc1C,-1,0,1,1,3,13,
COc1ccc(CC2C(=O)N(c3ccccc3)C(=O)N(c3ccccc3)C2=O)c(OC)c1,-2,0,2,1,-19,·,
CN1C(=O)/C(=C\c2ccc(N3CCCCC3)o2)C(=O)NC1=S,3,-3,-1,-2,-9,·,
CC1Oc2cc3c(-c4c(O)cc(O)c5c(O)c6c(cc45)OC(C)C(C)C6=O)c(O)cc(O)c3c(O)c2C(=O)C1C (stereo not given),·,·,-2,8,-5,43*,
C=CCN(CC#CCOc1ccccc1OC)CC=C,-4,0,-1,-2,-33,13,
COc1ccc(Cc2nccc3cc(OC)c(OC)cc23)cc1OC,3,-1,3,12,-18,29*,S1P3 antag-2=16
CC(C)CN(CC(C)C)C(=O)C1C2c3ccccc3C(c3ccccc32)C1C(=O)O (stereo not given),2,0,-1,7,-11,-15,
Cc1oc2ccc(OC(=O)N(C)C)cc2c1C(=O)OC(C)C,32*,2,1,0,-2,-45,

# Screens as filed in PubChem BioAssay.
